PubChem BioAssay (NCATS)
Results filed as inconclusive are left out. Activity calls are given as the source filed them. Unless noted, calls follow the shape of the dose curve; as a rule, active = well fitted curve in the direction sought with a large enough effect; inconclusive = small, poorly fitted or top-dose-only effect, or another doubt; inactive = no such curve, though single readings can be large; an effect the other way counts as inactive or inconclusive.

How the values were obtained:
[1] = target: Lysosomal acid glucosylceramidase (Homo sapiens) (UniProt P04062); test: Glucocerebrosidase-p2 (AID 348; in the data active = potency below about 10 µM; also: potency is read from the fitted curve at half-maximal effect); conditions: purified GBA, blue fluorogenic substrate, 40 min
Sequence of Lysosomal acid glucosylceramidase (Homo sapiens) (P04062 whole entry, looked up): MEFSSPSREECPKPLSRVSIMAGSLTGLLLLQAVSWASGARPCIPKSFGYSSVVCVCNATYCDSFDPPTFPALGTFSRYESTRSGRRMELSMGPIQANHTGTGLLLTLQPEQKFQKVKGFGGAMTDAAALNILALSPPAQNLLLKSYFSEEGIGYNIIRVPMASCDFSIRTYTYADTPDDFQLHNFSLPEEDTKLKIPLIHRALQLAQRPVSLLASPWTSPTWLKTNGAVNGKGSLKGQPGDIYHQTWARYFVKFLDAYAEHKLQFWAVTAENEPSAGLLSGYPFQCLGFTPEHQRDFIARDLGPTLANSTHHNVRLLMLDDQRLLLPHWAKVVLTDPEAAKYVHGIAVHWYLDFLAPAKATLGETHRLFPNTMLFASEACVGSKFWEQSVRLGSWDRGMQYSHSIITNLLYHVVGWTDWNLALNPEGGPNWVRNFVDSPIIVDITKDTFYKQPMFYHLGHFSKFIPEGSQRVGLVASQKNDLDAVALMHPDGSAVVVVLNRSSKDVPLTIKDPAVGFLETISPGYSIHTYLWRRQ
Outline: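 Normal human glucocerebrosidase (0.2 nM) with blue fluorogenic substrate (80 uM final) in citrate/phosphate pH 5.9 with 10mM sodium taurocholate, 0.01% tween-20; 40 min RT, NaOH/glycine stop; fluorescence Ex 365/Em 440; AC50 from a titration from 0.6 nM upwards.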

[2] = AP1 Signaling Pathway (AID 357; active = well fitted curve in either direction with a large enough effect, not every such curve was filed as active;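 also: ME-180 reporter cells stimulated with EGF at its EC50 level; % is scaled to controls: 0 for no effect and ±100 for the full control effect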); conditions: ME-180 AP-1-bla reporter, EGF-induced, beta-lactamase ratio, 5 h; at 7.69 µM (top of the series) unless noted
Outline: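 Modulation of EGF-driven AP-1 transcription was assessed with a beta-lactamase reporter in ME-180 cells. Compound and EC50 EGF were co-incubated 5 hours at 37 °C before 2.5-hour CCF4 loading at room temperature and dual-emission reading.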

[3] = target: Cytochrome P450 1A2 (Homo sapiens) (UniProt P05177); test: p450-cyp1a2 (AID 410; calls by dose curve; also: potency is read from the fitted curve at half-maximal effect); conditions: recombinant CYP1A2, luciferin-ME demethylation, luminescence; series mostly up to 57 µM
Sequence of Cytochrome P450 1A2 (Homo sapiens) (P05177 whole entry, looked up): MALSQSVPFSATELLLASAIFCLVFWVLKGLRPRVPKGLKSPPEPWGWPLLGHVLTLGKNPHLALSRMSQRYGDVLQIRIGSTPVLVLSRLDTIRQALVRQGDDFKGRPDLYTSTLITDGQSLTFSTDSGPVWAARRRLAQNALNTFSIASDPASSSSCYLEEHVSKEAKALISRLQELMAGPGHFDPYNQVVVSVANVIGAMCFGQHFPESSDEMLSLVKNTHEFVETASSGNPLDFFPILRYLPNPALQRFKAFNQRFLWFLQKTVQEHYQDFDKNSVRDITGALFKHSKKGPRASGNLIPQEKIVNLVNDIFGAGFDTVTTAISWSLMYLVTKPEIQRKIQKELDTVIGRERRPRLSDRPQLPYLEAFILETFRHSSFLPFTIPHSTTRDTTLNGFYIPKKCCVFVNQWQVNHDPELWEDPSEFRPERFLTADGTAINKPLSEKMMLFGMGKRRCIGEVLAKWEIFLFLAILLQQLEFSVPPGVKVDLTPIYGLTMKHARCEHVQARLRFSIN
Outline: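 Luminescent demethylation readout: Luciferin-ME (100uM, equal to Km) turned over by 20nM CYP1A2 for 60 min at room temperature after NADPH regeneration addition, following 10 min compound preincubation. Normalization used 57 uM furafylline as full inhibition.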

[4] = NFAT Signaling Pathway (AID 444; active = well fitted curve in either direction with a large enough effect, not every such curve was filed as active;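 also: carbachol stimulus at about its EC50 of 1 µM final; % is scaled to controls: 0 for no effect and ±100 for the full control effect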); conditions: Jurkat NFAT-bla M1, carbachol, beta-lactamase ratio, 5 h; at 7.69 µM (top of the series) unless noted
Outline: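 Read-out: CCF4 FRET ratio (460 nm/530 nm) after 1 h RT dye loading, used for %activity and AC50 from titration series. Cells: Jurkat NFAT-β-lactamase/M1 line, treated with compound plus 1 uM carbachol for 5 h, 37 °C.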

[5] = target: Glucocorticoid receptor (Homo sapiens) (UniProt P04150); test: GR-GFP Redistribution (AID 450;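 active = compounds whose dose series gives a full or clear partial fitted curve of increased nuclear translocation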; also: potency is read from the fitted curve at half-maximal effect); conditions: U2OS GR-GFP nuclear translocation, laser cytometry, 2 h
Sequence of Glucocorticoid receptor (Homo sapiens) (P04150 whole entry, looked up, the tested form may be a part): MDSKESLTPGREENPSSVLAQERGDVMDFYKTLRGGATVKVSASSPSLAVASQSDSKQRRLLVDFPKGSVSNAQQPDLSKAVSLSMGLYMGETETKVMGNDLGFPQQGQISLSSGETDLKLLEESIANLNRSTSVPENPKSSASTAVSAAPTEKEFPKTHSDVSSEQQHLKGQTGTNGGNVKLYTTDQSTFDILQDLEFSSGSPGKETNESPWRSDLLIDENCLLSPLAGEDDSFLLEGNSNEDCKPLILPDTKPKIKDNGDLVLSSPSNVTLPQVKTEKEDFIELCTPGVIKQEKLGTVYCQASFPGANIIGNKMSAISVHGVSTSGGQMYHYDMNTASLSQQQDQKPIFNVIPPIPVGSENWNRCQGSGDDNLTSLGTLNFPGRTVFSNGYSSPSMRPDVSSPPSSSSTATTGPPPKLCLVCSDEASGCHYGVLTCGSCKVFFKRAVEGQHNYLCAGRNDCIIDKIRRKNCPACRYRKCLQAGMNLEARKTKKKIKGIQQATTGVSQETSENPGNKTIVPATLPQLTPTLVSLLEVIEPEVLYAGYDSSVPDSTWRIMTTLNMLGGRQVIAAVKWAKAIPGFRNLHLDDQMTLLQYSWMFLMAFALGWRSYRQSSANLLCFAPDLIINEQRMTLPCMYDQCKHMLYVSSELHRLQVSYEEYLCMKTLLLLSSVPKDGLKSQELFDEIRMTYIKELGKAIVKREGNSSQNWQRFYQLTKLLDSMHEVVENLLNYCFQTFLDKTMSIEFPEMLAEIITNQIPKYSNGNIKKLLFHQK

[6] = target: Glucocorticoid receptor (Homo sapiens) (UniProt P04150); test: GR-EFC Redistribution (AID 451; calls by dose curve; also: potency is read from the fitted curve at half-maximal effect); conditions: CHO-K1 GR-EFC translocation, beta-gal luminescence, 2 h
Outline: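 Translocation of GR-ED fusion to nuclear EA restores b-gal, read by luminescence after 1 h room-temperature detection. Engineered CHO-K1 biosensor cells, 1,000/well, exposed 2 h at 37 C to titrations up to 46 uM final.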

[7] = target: Mitogen-activated protein kinase 10 (Mus musculus) (UniProt Q61831); test: JNK3 AlphaScreen Assay (AID 530; active = well fitted curve in either direction with a large enough effect, not every such curve was filed as active;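 also: kinase came from lysate of stimulated human HepG2 cells; signal reports phosphorylation of biotinylated GST-cJun 1-79 at Ser73 with 10 µM ATP; % is scaled to controls: 0 for no effect and ±100 for the full control effect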); conditions: JNK3 lysate, c-Jun phosphorylation; series mostly up to 57.1 µM
Outline: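 qHTS titrations with 15 min compound pre-incubation before adding ATP (10 uM final). Read-out: AlphaScreen of Ser73-phosphorylated biotin-GST-cJun using HepG2 lysate JNK3 activated by IL-1β and TNFα.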

[8] = target: 3',5'-cyclic-AMP phosphodiesterase 4B (Homo sapiens) (UniProt Q07343); test: qHTS Assay for Inhibitors of PDE-IV (AID 607; active = well fitted activation curve with a large enough effect in the main read-out, with a control signal flat, not every such curve was filed as active; also: % of control where 0% means no effect); conditions: HEK293 ACTOne CNG channel cells, membrane potential fluorescence; series mostly up to 22.9 µM
Sequence of 3',5'-cyclic-AMP phosphodiesterase 4B (Homo sapiens) (Q07343 whole entry, looked up): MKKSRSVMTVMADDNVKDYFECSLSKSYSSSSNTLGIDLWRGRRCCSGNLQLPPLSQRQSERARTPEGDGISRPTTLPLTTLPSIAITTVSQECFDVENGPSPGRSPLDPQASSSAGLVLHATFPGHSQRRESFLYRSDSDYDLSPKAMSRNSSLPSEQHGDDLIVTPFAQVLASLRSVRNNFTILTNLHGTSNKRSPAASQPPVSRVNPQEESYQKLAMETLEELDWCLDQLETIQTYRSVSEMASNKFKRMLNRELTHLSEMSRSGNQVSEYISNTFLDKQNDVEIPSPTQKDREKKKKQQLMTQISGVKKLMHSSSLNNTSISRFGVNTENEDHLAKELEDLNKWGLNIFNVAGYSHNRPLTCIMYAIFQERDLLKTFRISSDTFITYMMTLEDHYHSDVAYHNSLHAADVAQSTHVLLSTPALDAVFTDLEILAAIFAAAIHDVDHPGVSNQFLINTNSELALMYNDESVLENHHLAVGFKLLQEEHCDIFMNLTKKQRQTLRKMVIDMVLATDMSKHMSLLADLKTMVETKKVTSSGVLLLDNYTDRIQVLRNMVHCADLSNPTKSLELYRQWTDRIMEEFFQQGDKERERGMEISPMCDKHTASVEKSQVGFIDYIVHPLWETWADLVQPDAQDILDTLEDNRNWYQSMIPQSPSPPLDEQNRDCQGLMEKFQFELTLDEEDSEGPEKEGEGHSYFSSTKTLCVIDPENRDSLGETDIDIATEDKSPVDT
Outline: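 HEK293 ACTOne cells with CNG channel (1000/well), endogenous PDE4; membrane potential dye, compounds up to 22.9 uM final. Fluorescence Ex 535/Em 590; RO 20-1724 (100 uM final) as reference.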

[9] = qHTS Assay for Lipid Storage Modulators (AID 1519; calls by dose curve); conditions: Drosophila S3 cells, BODIPY lipid droplet/cell ratio, laser cytometry, cells loaded with oleic acid; for activity change, negative = inhibition: at 57.5 µM (top of the series)
Outline: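 Cells seeded at 5,000 per well were treated with compounds over a concentration series and loaded with oleic acid (400 uM, as added). Lipid droplet fluorescence (488 nm excitation, 500-530 nm channel) was read by laser-scanning cytometry and normalized to 20 uM Triacsin C.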

[10] = target: Dual specificity protein kinase CLK4 (Homo sapiens) (UniProt Q9HAZ1); test: qHTS Assay for Inhibitors of CDC-like Kinase 4 (Kinase-Glo Assay) (AID 1770); conditions: recombinant Clk4, Kinase-Glo ATP depletion luminescence; series mostly up to 66.7 µM; also: % is scaled to controls: 0 for no effect and ±100 for the full control effect; nearly all actives have a fitted effect of over 65% in size
Sequence of Dual specificity protein kinase CLK4 (Homo sapiens) (Q9HAZ1 whole entry, looked up): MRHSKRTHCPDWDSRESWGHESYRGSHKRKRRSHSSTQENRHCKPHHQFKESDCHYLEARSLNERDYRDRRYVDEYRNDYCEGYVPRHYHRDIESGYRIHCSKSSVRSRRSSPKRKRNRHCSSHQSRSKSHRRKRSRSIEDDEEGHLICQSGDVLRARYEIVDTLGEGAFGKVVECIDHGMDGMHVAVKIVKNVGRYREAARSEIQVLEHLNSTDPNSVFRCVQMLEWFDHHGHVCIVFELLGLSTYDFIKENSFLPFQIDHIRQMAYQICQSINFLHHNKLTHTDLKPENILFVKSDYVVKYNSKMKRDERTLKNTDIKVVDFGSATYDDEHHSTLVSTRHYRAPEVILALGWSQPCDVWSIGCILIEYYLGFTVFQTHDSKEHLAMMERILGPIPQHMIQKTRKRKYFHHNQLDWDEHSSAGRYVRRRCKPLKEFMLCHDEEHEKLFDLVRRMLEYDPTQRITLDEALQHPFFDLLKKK
Outline: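 25 nM Clk4 with 100 uM RS repeat peptide and 1 uM ATP (final) in Tris pH7.5, 10 mM MgCl2, 4.5 h at room temperature. Remaining ATP measured by Kinase-Glo luciferase luminescence.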

[11] = target: Dual specificity protein kinase CLK4 (Homo sapiens) (UniProt Q9HAZ1); test: qHTS Assay for Inhibitors of CDC-like Kinase 4 (ADP-Glo Assay) (AID 1771); conditions: recombinant CLK4, ADP-Glo luminescence; series mostly up to 80 µM; also: % is scaled to controls: 0 for no effect and ±100 for the full control effect; nearly all actives have a fitted effect of over 70% in size
Outline: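 ADP production was read by ADP-Glo luminescence after residual ATP depletion, following 1 h room-temperature reaction of 25 nM Clk4, 1 uM ATP and 100 uM RS peptide with MgCl2, EGTA, DTT and Triton X-100.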

[12] = target: Dual specificity protein kinase CLK4 (Homo sapiens) (UniProt Q9HAZ1); test: qHTS Assay for Inhibitors of CDC-like Kinase 4 (ADP-FP Assay) (AID 1795); conditions: Transcreener ADP fluorescence polarization; series mostly up to 50 µM;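 also: recombinant human CLK4 phosphorylating RS repeat peptide at 1 µM ATP; % is scaled to controls: 0 for no effect and ±100 for the full control effect; nearly all actives have a fitted effect of over 60% in size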
Outline: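 Recombinant Clk4 (6.25 nM) phosphorylated 100 uM RS repeat peptide with 1 uM ATP in 25 mM Tris pH 7.5, 10 mM MgCl2, 0.5 mM EGTA, 2.5 mM DTT, 0.01% Triton X-100 for 1 h. ADP was detected by Transcreener ADP2 competitive fluorescence polarization after 30 min at room temperature.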

[13] = target: Ubiquitin carboxyl-terminal hydrolase 1 (Homo sapiens) (UniProt O94782); test: Inhibitors of USP1/UAF1: Pilot qHTS (AID 504865); conditions: purified USP1/UAF1, Ub-rhodamine cleavage fluorescence; series mostly up to 54.9 µM;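 also: rhodamine fluorescence freed from ubiquitin-rhodamine substrate followed over time; top concentration of the series differs between compounds; % is scaled to controls: 0 for no effect and ±100 for the full control effect; nearly all actives have a fitted effect of over 35% in size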
Sequence of Ubiquitin carboxyl-terminal hydrolase 1 (Homo sapiens) (O94782 whole entry, looked up): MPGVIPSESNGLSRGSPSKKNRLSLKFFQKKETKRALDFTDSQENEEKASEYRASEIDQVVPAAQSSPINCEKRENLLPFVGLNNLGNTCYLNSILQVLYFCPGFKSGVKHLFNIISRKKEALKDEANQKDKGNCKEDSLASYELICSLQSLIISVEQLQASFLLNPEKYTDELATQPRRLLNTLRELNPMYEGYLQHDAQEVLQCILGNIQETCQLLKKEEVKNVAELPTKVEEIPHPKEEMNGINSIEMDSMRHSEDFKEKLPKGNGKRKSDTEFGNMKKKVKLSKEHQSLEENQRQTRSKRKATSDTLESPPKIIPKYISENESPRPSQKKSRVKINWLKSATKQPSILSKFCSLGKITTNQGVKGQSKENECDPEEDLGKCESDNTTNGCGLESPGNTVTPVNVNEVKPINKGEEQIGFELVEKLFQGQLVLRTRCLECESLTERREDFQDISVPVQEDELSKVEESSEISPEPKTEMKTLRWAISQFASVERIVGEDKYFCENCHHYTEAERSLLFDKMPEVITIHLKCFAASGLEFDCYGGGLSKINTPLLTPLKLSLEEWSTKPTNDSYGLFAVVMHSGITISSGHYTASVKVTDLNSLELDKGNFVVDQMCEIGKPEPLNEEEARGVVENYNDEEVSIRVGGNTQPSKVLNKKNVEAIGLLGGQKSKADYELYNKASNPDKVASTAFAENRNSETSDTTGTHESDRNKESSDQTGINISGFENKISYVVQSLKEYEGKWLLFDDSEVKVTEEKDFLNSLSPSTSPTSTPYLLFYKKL
Outline: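 USP1/UAF1 complex at 1 nM preincubated 15 min at room temperature with compound, then Ub-Rho substrate added at 150 nM final. Fluorescence (480/540 nm) read kinetically in 50 mM HEPES pH 7.8, 0.5 mM EDTA, 1 mM TCEP, 0.1 mg/ml BSA, 0.01% Tween-20.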

[14] = Primary qHTS for small molecule stabilizers of the endoplasmic reticulum resident proteome: Secreted ER Calcium Modulated Protein (SERCaMP) assay (AID 1508630); conditions: SH-SY5Y GLuc-SERCaMP (Gaussia luciferase released on ER calcium loss) secretion, thapsigargin, luminescence; series mostly up to 38.4 µM; also: % is scaled to controls: 0 for no effect and ±100 for the full control effect
Outline: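 The SH-SY5Y reporter protocol was run at 3 concentrations up to 38.3 uM (primary) or 11 concentrations (follow-up): 16 h compound, 100 nM thapsigargin for 4 h, then extracellular luciferase luminescence.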

[15] = Stat Signaling Pathway (AID 446; active = well fitted curve in either direction with a large enough effect, not every such curve was filed as active); conditions: ME-180 (cervical carcinoma) SIE beta-lactamase reporter, IL-6 stimulated, 5 h; at 7.69 µM (top of the series) unless noted
Outline: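 Normalization used AC90 stimulation (300 pM IL-6) and AC90 inhibition (125 nM pan-JAK inhibitor at 40 pM IL-6). The underlying signal is SIE-driven beta-lactamase in ME-180 cells after 5 h IL-6 exposure with compound.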

[16] = target: Cytochrome P450 3A4 (Homo sapiens) (UniProt P08684); test: qHTS Assay for Inhibitors and Substrates of Cytochrome P450 3A4 (AID 884); conditions: recombinant CYP3A4, Luciferin-PPXE luminescence; series mostly up to 57.1 µM; also: potency is read from the fitted curve at half-maximal effect; nearly all actives have a fitted effect of over 50% in size
Sequence of Cytochrome P450 3A4 (Homo sapiens) (P08684 whole entry, looked up): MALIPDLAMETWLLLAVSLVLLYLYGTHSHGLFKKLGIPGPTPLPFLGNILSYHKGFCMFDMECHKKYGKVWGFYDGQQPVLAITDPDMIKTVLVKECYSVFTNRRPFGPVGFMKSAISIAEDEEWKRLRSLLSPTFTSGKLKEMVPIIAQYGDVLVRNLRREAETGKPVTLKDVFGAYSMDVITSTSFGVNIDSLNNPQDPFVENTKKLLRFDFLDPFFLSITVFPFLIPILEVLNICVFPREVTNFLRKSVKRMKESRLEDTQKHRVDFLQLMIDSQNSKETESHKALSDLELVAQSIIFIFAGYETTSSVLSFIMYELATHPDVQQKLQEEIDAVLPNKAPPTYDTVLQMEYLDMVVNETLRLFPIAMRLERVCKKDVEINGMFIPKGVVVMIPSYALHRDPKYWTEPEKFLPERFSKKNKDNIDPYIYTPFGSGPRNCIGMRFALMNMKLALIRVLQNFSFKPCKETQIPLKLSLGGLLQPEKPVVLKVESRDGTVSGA
Outline: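 Luminescent readout of luciferin produced by CYP3A4 (20 nM) dealkylation of Luciferin-PPXE, 25 uM (its KM). NADPH-driven reaction ran 60 min at RT after 10 min compound preincubation; data scaled to 57 uM ketoconazole as 100% inhibition.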

[17] = measured here: cell count channel max response
[18] = measured here: lipid channel max response

O=c1c(-c2cccs2)nc2cnc(N3CCOCC3)nc2n1Cc1ccc(F)cc1
inactive: Potency [1] > 11.4 µM | activity change, negative = inhibition [2] 27.4% | activity change, negative = inhibition [4] 27.2% | Potency [5] > 9.22 µM | Potency [6] > 46 µM | outcome [7] | Potency [8] | activity change, negative = inhibition [9] -2.08% | Potency [10] | Potency [11] | Potency [12] | Potency [13] | Potency [14]
18.9%: max response [9, 17]
13.5%: max response [9, 18]
active: Potency [3] 20 µM

COc1ncc2nc(-c3cc(F)cc(F)c3)c(=O)n(-c3ccccc3)c2n1
11.8%: max response [9, 18]
inactive: Potency [1] > 11.4 µM | activity change, negative = inhibition [2] -20.2% | activity change, negative = inhibition [4] -3.83% | activity, negative = inhibition [15] -1.05% | Potency [5] > 9.22 µM | Potency [6] > 46 µM | outcome [7] | Potency [8] | activity change, negative = inhibition [9] 3.41% | Potency [10] | Potency [11] | Potency [12] | Potency [14]
11.4%: max response [9, 17]
active: Potency [3] 1.26 µM

COc1ccc(-n2c(=O)c(-c3cccs3)nc3cnc(OC)nc32)cc1
13.8%: max response [9, 18]
inactive: Potency [1] > 11.4 µM | activity change, negative = inhibition [2] -22.9% | activity change, negative = inhibition [4] -2.37% | activity, negative = inhibition [15] -2.82% | Potency [5] > 9.22 µM | Potency [6] > 46 µM | outcome [7] | activity change, negative = inhibition [9] 3.59% | Potency [10] | Potency [11] | Potency [12] | Potency [13] | Potency [14]
12.4%: max response [9, 17]
active: Potency [3] 5.01 µM | Potency [16] 7.94 µM
